Results on 63 compounds are retold here after PubChem BioAssay AID1850 (Southern Research Specialized Biocontainment Screening …, 2009).

Out of some 310,000 compounds screened, about 1,000 (0.32%) were called active. Not all results are given here. Measured potencies and affinities stand elsewhere. Unmarked numbers belong to inactive results. How the calls were made is not given here.

The nature of the test: Inhibition of PhoP regulon, Salmonella typhi GFP reporter cells, confirmation, 4 h (AID 1850).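 Further: 0% = induced wells with vehicle and 100% = uninduced wells.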 The note with it: Salmonella Typhi PhoP-promoter GFP reporter, fluorescence, at 50 µM, stronger effect = higher value.
As to `CCCCN1CCNC[C@H]1Cc1ccc(O)cc1`, the inhibition (as a rule, the change of the read-out against control, counted positive when it falls) is 0.57%.
Consider `Oc1ccc(C[C@@H]2CNCCN2CC2CCCCC2)cc1`, for which the inhibition was -6.54%.
The figure for `c1ccc(C[C@H]2CNCCN2CCC23CC4CC(CC(C4)C2)C3)cc1` is 15.7%.
The figure for `c1ccc(C[C@H]2CNCCN2CCCCC2CCCCC2)cc1` is 1.44%; for `Oc1ccc(C[C@H]2CNCCN2CCC23CC4CC(CC(C4)C2)C3)cc1` it is -7.57%; for `Oc1ccc(C[C@H]2CNCCN2CC2CCCCC2)cc1` it is -0.4%.
The figure for `Nc1ccccc1SCC(O)Cn1ccc2ccccc21` (stereo not drawn) is 0.67%; for `CN1CCN(CCC(=O)Nc2cccc(F)c2)CC1` it is -7.12%.
Regarding `CCOc1ccc(N(CC(=O)N2CCN(Cc3ccccc3)CC2)S(C)(=O)=O)cc1`, the inhibition was 1.84%.
The value for `COc1ccc(N2CCN(C(=O)c3ccc(CSc4ccccc4)cc3)CC2)cc1` was 3.8%; that for `CCC(=O)N1CCc2cc(S(=O)(=O)NCCC(=O)NCc3ccc(F)cc3)ccc21` was 5.61%.
As for `CN(C(=O)Cc1c(C(=O)O)n(C)c2ccccc12)c1ccc(Cl)cc1`, the inhibition was -0.76%.
In the case of `CCOC(=O)C1CN(S(=O)(=O)c2ccccc2)C1`, the inhibition was -1.91%.
The value for `CC(C)CC(NS(=O)(=O)c1cccc(C(=O)O)c1)C(=O)O` (stereo not drawn) was -4.1%; that for `CSc1cccc(NC(=O)c2ccccc2N(C)S(C)(=O)=O)c1` was 3.99%.
The figure for `CCc1nnc(NC(=O)[C@@H](NC(=O)c2ccc(C(C)(C)C)cc2)C(C)C)s1` is -2.72%.
The value for `O=C(NC(=S)NNC(=O)c1cnccn1)c1ccc(Cl)cc1` was 10.3%; that for `COc1ccc(C(=O)NC(=S)NNC(=O)c2cnccn2)cc1OC` was 31.3%; that for `O=C(NNC(=S)NC(=O)c1cccnc1)c1ccc(F)cc1` was 15.9%.
As for `COc1cc(OC)cc(C(=O)NC(=S)NNC(=O)c2cnccn2)c1`, the inhibition is -6.65%.
The figure for `COc1cc2oc(=O)cc(C)c2c(OC)c1OC` is -3.26%; for `Cc1ccc(NC(=O)C2CCCN(S(=O)(=O)c3cccs3)C2)cc1` (stereo not drawn) it is 3.27%; for `COc1ccc(N2C(N)=NC(N)=NC2(C)C)cc1` it is 2.39%.
The value for `CCOc1ccc(N2C(N)=NC(N)=NC2(C)C)cc1` was -0.23%; that for `COC(=O)c1ccc(CNC(=O)COC(=O)Cc2ccsc2)cc1` was 8.65%; that for `O=C(Nc1ccc(F)cc1)c1sc(Cl)nc1-c1ccccc1` was -0.89%.
In the case of `O=C(/C=C/c1ccc(Br)cc1)c1ccco1`, the inhibition is 2.45%.
The value for `O=C(/C=C/c1ccccc1O)c1ccco1` was 8.77%.
The figure for `COc1ccc(/C=C/C(=O)Oc2ccc(C)cc2)cc1` is -5.85%; for `Cc1ccc(-c2cc(-c3ccc(C)cc3)[n+](C)o2)cc1` it is -2.37%.
The value for `CN(Cc1ccccc1OCCO)CC1CCCN(CCc2ccc(Cl)cc2)C1` (stereo not drawn) was 0.25%; that for `CCOc1cccc(CN(C)CC2CCCN(CCc3ccc(Cl)cc3)C2)c1O` (stereo not drawn) was -8.67%.
Regarding `O=C(Nc1c(C(=O)N2CCOCC2)cnn1-c1ccccc1)c1cccc(F)c1`, the inhibition is -2.99%.
For `Cc1ccc2nc(N(CCN3CCOCC3)C(=O)CCS(=O)(=O)c3ccccc3)sc2c1`, the inhibition was 0.17%.
The value for `COc1cnc(-c2ccccn2)[nH]c1=O` was -0.99%; that for `O=c1[nH]c(-c2ccccn2)nc2ccccc12` was -0.6%; that for `O=C(NC1CCCC1)C(c1ccccn1)N(C(=O)c1csnn1)c1ccccc1Br` (stereo not drawn) was 5.15%.
The figure for `CCN(CC)CCNC(=O)CNC(=O)c1nn(-c2ccc(OC)c(OC)c2)c(=O)c2ccccc12` is -2.16%.
The figure for `CC(=O)c1cc(C)ccc1OC(=O)c1ccncc1` is -3.27%; for `CN1CCC2(CC1)N=C(c1ccc(F)cc1)C(=S)N2C(=O)c1ccc(C(C)(C)C)cc1` it is 17.9%.
Regarding `CN1CCC2(CC1)N=C(c1ccc(F)cc1)C(=S)N2C(=O)c1ccccc1`, the inhibition was -2.67%.
Regarding `O=C(O)c1ccc(S(=O)(=O)Nc2ccc3c(c2)OCCO3)cc1`, the inhibition is -5.88%.
As to `CCCC(=O)Nc1ccc(C(=O)NNC(=O)COc2ccc(Br)c(C)c2)cc1`, the inhibition was -2.62%.
For `O=c1[nH]cc(O)c(=O)[nH]1`, the inhibition is 6.55%.
Consider `O=c1[nH]cc(-c2ccccc2)c(=O)[nH]1`, for which the inhibition is 2.03%.
The value for `COC(=O)CN1C2=NCCCN2c2ccccc21` was 6.91%.
The figure for `Cc1sc2ccccc2[n+]1CC(=O)c1ccccc1` is -4.52%.
The value for `Cc1sc2cc3c(c(C(=O)c4ccccc4)[n+]2c1C)-c1cccc2cccc-3c12` was -9.84%; that for `O=C(OCc1ccc(COC(=O)c2cccnc2Cl)cc1)c1cccnc1Cl` was -8.94%.
Consider `CCOc1ccc(OCC(=O)N2CCOCC2)cc1`, for which the inhibition is -0.13%.
The value for `CCn1nc(C(=O)N2CCN(Cc3ccc4c(c3)OCO4)CC2)c2ccccc2c1=O` was -11.3%; that for `CCn1cc(C(=O)NCCC(=O)OC)c(=O)c2cc3c(cc21)OCO3` was 2.1%; that for `CCn1ccc(=O)c2cc3c(cc21)OCO3` was -2.2%.
For `CCOC(=O)c1cn(CC)c2cc3c(cc2c1=O)OCO3`, the inhibition was 2.61%.
Regarding `O=C(Nc1ccccc1C(F)(F)F)N1CCN(c2ccccn2)CC1`, the inhibition was 5.82%.
Regarding `O=C(C1CC(c2ccccc2O)=NO1)N1CCc2ccccc2C1` (stereo not drawn), the inhibition is -3.18%.
The value for `O=C(C[n+]1cccc(CNC(=O)c2ccc(OC(F)F)cc2)c1)Nc1cccc(C(F)(F)F)c1` was 1.69%; that for `O=C(C[n+]1cccc(CNC(=O)c2ccc(OC(F)F)cc2)c1)Nc1ccc(F)cc1` was -3.3%.
The value for `O=C(COC(=O)C1=COCCO1)Nc1ccc(F)cc1` was 2.51%; that for `Cc1ccc(SCC(=O)Nc2ccc3c(c2)C(=O)NC3=O)cc1` was 5.23%; that for `Oc1ccc(C23CC4CC(CC(C4)C2)C3)cc1O` was 0.69%.
The value for `Oc1ccccc1CNCC12CC3CC(CC(C3)C1)C2` was 6.43%.
`C=CCNC(=O)c1cccc(OC2CCN(CC(C)(C)C)CC2)c1`: the inhibition was -1.47%.
